Results filed as inconclusive are left out. Entries that show only a call come without a potency. Activity calls are given as the source filed them. The call rests on the fitted dose curve; in most records, active means well fitted inhibition curve with a large enough effect; inconclusive means small, poorly fitted or top-dose-only effect, or effect the other way; inactive means flat fitted curve, though single readings scatter.
Biological target: Ubiquitin carboxyl-terminal hydrolase 2 (Homo sapiens) (UniProt O75604)
Test: qHTS Validation Assay for Inhibitors of Ubiquitin-specific Protease USP2a Using CHOP2 as the Reporter (AID 463106)
Settings: USP2a cleavage of CHOP2 reporter, enzymatic; series mostly up to 38.3 µM
From the text: NIH Molecular Libraries Screening Centers Network [MLSCN]
NIH Chemical Genomics Center [NCGC]
PI Name: Nicholson, Ben. Progenra Inc, Malvern, PA
Homeostasis of cellular proteins is maintained through a combination of synthesis and degradation. The pathway that accounts for the majority of protein degradation is the ubiquitin-proteasomal pathway. Ubiquitin (Ub) is highly conserved in all cells and the generation of a multi-Ub chain typically targets proteins for degradation by the proteasome. However, ubiquitination is highly reversible and dynamic. Deubiquitination, the reverse process, is catalyzed through the action of enzymes referred to as isopeptidases or deubiquitinating enzymes (DUBs). This group of enzymes is collectively responsible for maintaining adequate pools of free ubiquitin and regulating the ubiquitination status of cellular proteins. The class of DUBs referred to as the ubiquitin-specific proteases (USP) family functions endoproteolytically to cleave Ub chains from a wide range of protein substrates. USP2a deubiquitinates fatty acid synthase (FASN) which has recently been identified as an emerging oncology target. To identify inhibitors of USP2a a cell-free assay was employed.
The reporter enzyme chosen is an enterokinase called CHOP2, which is activated when the Ub is cleaved by USP2. The free and now activated reporter can subsequently act on its reporter substrate. […] The assay was developed by Progenra, Inc. and has been licensed for sale by LifeSensors, Inc. as Ub-CHOP2-Reporter-Kit (#PR1101).
NCGC Assay Protocol Summary:
The assay buffer, prepared fresh at the day of the assay, contains 20mM Tris-HCl pH 8.0, 2mM CaCl2, 2mM beta-Mercaptoethanol, 0.05% CHAPS. 3ul of 20nM (10nM final) USP2 core, which is stored on ice, is dispensed into a medium-binding black solid Kalypsys 1,536 well plate using the Kalypsys dispenser. The assay plate is then pinned with 23nL compound with the Kalypsys pintool in columns 5-48. The controls are pinned as follows: column 1 two-fold dilutions of 2M NEM in duplicate; column 2 2M NEM (final concentration 38.2mM); column 3&4 DMSO. The assay plate is incubated at RT for 30min. Subsequently, 1.5uL of 100nM (25nM final) Ub-CHOP2 and 1.5uL of 100nM (25nM final) Reporter Substrate (both stored on ice and protected from light) were dispensed into the plate using the Kalypsys dispenser. Plates were read after 60min RT incubation on a ViewLux (Perkin Elmer) plate reader using the following wavelengths Ex 485nm /Em 531nm.
Data were normalized to the to AC100 inhibition (NEM). Concentration-response curves were fitted to the normalized data and the concentration-response curves were then classified based on curve quality (r2), response magnitude and degree of measured activity. The time zero reading was used to flag fluorescence artifacts.
Keywords: ubiquitination, deubiquitination, proteases, profluorescent, MLSMR, MLPCN, NIH Roadmap, qHTS, NCGC

Ubiquitin carboxyl-terminal hydrolase 2 (Homo sapiens), sequence (O75604 whole entry, looked up): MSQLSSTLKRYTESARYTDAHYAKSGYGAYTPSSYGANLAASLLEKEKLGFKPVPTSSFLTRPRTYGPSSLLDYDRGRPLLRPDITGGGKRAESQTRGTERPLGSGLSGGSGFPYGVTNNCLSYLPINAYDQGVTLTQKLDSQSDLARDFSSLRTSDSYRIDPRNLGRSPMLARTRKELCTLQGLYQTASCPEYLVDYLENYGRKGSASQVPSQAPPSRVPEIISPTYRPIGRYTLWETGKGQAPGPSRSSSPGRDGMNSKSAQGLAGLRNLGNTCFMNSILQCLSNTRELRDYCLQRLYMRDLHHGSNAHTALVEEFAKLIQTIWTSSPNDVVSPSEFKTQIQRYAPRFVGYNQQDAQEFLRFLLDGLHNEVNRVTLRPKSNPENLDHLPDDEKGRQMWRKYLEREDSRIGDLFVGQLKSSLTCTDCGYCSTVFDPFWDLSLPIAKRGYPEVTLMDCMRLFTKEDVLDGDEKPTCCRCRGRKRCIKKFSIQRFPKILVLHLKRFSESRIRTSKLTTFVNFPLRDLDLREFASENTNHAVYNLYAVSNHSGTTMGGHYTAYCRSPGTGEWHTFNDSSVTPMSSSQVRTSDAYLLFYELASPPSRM

| SMILES | Potency |
| --- | --- |
| NC(N)=NOCCC(N)C(=O)O (stereo not given) | inactive |
| O=C(O)Cc1cnc[nH]1 | inactive |
| CC(=O)NCCc1c[nH]c2ccccc12 | inactive |
| CCCN1CCC[C@H](c2cccc(O)c2)C1 | inactive |
| NCc1cc(=O)[nH]o1 | inactive |
| CN[C@@H]1C[C@@H](c2ccc(Cl)c(Cl)c2)c2ccccc21 | inactive |
| COC(=O)[C@@H](N)CCCN=C(N)N[N+](=O)[O-] | inactive |
| Cc1nccc2c1[nH]c1ccccc12 | inactive |
| CC1=NN=C(c2ccc(N)cc2)c2cc3c(cc2C1)OCO3 | inactive |
| Cc1c(C(=O)c2cccc3ccccc23)c2cccc3c2n1[C@H](CN1CCOCC1)CO3 | inactive |
| CC(C)NC(C)Cc1ccc(I)cc1 (stereo not given) | inactive |
| COc1cc(C(O)CN)ccc1O (stereo not given) | inactive |
| CNCCc1ccc(O)c(O)c1 | inactive |
| O=C(Cc1ccc(Cl)c(Cl)c1)N1CCCCC1CN1CCCC1 (stereo not given) | inactive |
| S=C(NC1CCCCC1)N1CCC(c2cnc[nH]2)CC1 | inactive |
| CCCN1CCO[C@@H]2c3cc(O)ccc3OC[C@H]21 | inactive |
| C[C@]12CCC3C(CC[C@H]4C[C@H](O)CC[C@]34C)C1CC[C@@H]2C(=O)CO (stereo not given in full) | inactive |
| C[C@]12N[C@H](Cc3ccccc31)c1ccccc12 | inactive |
| COc1ccc2c(c[n+](C)c3c4cc5c(cc4ccc23)OCO5)c1OC | inactive |
| Clc1cnc(Oc2ccc(Oc3ncc(Cl)cc3Cl)cc2)c(Cl)c1 | inactive |

| SMILES | Potency |
| --- | --- |
| CC(C)Oc1cccnc1N(C)C1CCN(Cc2ccccc2)CC1 | inactive |
| NC(CCP(=O)(O)O)C(=O)O (stereo not given) | inactive |
| CC[C@@H](C(N)=O)N1CCCC1=O | inactive |
| c1ccc(CCCN2CCN(CCOC(c3ccccc3)c3ccccc3)CC2)cc1 | inactive |
| c1ccc(C2(c3ccccc3)CC2C2=NCCN2)cc1 (stereo not given) | inactive |
| Oc1ccc2c3c1O[C@H]1c4[nH]c5c(c4C[C@@]4(O)[C@@H](C2)N(CC2CC2)CC[C@]314)C[C@@]1(O)[C@H]2Cc3ccc(O)c4c3[C@@]1(CCN2CC1CC1)[C@H]5O4 | inactive |
| NC1CC1c1ccccc1 (stereo not given) | inactive |
| O=C1CCCN1CC#CCN1CCCC1 | inactive |
| CC(=O)[C@H]1CCC2C3CC[C@H]4C[C@H](O)CC[C@]4(C)C3CC[C@@]21C (stereo not given in full) | inactive |
| NC(=O)CN1CC(O)CC1=O (stereo not given) | inactive |
| CC[C@@]1(O)C(=O)OCc2c1cc1n(c2=O)Cc2cc3ccccc3nc2-1 | inactive |
| CN1C2CCC1CC(OC(=O)c1cc(Cl)cc(Cl)c1)C2 (stereo not given) | inactive |
| CNCCc1c[nH]c2ccc(O)cc12 | inactive |
| O=C(O)[C@@H]1CCN1 | inactive |
| C[C@@H]1O[C@H](C[N+](C)(C)C)C[C@H]1O | inactive |
| C[N+]1(C)C2CCC1CC(OC(=O)C(CO)c1ccccc1)C2 (stereo not given) | inactive |
| CCCCc1ccc(C(=O)O)nc1 | inactive |
| C/C=C(/C)C(=O)O[C@H]1C(C)=C2[C@H]([C@@H]1OC(=O)CCCCCCC)[C@@](C)(OC(C)=O)C[C@H](OC(=O)CCC)[C@@]1(O)[C@H]2OC(=O)[C@@]1(C)O | inactive |
| O=C(N[C@H]1CN2CCC1CC2)c1ccc(Cl)cc1 | inactive |
| NC(CP(=O)(O)O)C(=O)O (stereo not given) | inactive |
